# Several values for one entry are separate records, joined by “and”; a condition that tells them apart may be missing. Equal entries are not always repeated. Structures can show the parent of a compound that is named as a salt. About 620 (11%) of roughly 5,800 compounds showed activity. The sample holds actives, similar compounds and a random draw of the others, so the mix is not that of the screen. Values without a mark were called inactive.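 How the source made its calls: active = score above a cut-off or among the top three wells of a plate; in these data no inactive exceeds 0.85.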
# System: primary human hepatic stellate cells (donor 1)
# Assay: scaled lipid accumulation score (0 = DMSO-like, 1 = nortriptyline-like); higher = stronger HSC inactivation (lipid re-accumulation), active = hit call of the paper
# Details: 48 h
# Protocol: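 Primary lipid accumulation screen in primary human hepatic stellate cell myofibroblasts (donor 1, passage 8) in 384-well plates. 100 nL of library compound was pin-transferred into 30 µL medium in duplicate, and cells were treated for 48 h. The 'Scaled' score combines distance from plate baseline, toxicity and reproducibility penalties, and is normalised to nortriptyline (positive) and DMSO (negative) controls on each plate. A hit is defined as scaled >0.85 or among the top 3 wells per plate.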
# [1] = library stock concentration: 10 mM
# [2] = library stock concentration: 1 mM
# [3] = library stock concentration: 3.33 mM
# [4] = library stock concentration: 80 uM
# [5] = library stock concentration: 400 uM
# [6] = library stock concentration: 2 mM
smiles,measurement,setting,value
CC(C)[C@H]1c2ccc(F)cc2CC[C@@]1(CCN(C)CCCc1nc2ccccc2[nH]1)OC(=O)C1CC1,scaled lipid accumulation score,[1],≤ -0.055
CC(C)[C@H]1c2ccc(F)cc2CC[C@@]1(CCN(C)CCCc1nc2ccccc2[nH]1)OC(=O)C1CC1 [NNC 55-0396 dihydrochloride],scaled lipid accumulation score,[1],0.432
COc1ccc(-c2nc3cc(F)ccc3s2)cc1OC,scaled lipid accumulation score,[2],≤ 0
C=C1C[C@]23C[C@@]1(O)CC[C@H]2[C@@]12C=C[C@H](O)[C@@](C)(C(=O)O1)[C@H]2[C@@H]3C(=O)O [Gibberellic acid],scaled lipid accumulation score,,≤ 0
Cc1cc(I)ccc1Nc1c(C(=O)NOCC2CC2)cc(F)c(F)c1F,scaled lipid accumulation score,[1],≤ -0.001
CCc1cc2c(c(CC)n1)CCC(=O)N2Cc1ccc(-c2ccccc2-c2nn[nH]n2)cc1 [ZD 7155 hydrochloride],scaled lipid accumulation score,[1],0.009
CCCCCCCCCCCCCCC[C@@H](O)[C@H](CO)NC(=O)CCCCCCC [C8 Dihydroceramide],scaled lipid accumulation score,[2],≤ -0.021
CCN(CC)CCOC(=O)C(c1ccccc1)c1ccccc1 [Adiphenine hydrochloride],scaled lipid accumulation score,,≤ 0
same,scaled lipid accumulation score,library stock concentration: 5.7 mM,0.005
same,scaled lipid accumulation score,[1],0.111
CN(CCCOc1ccc(Cc2ccccc2)cc1)CCC(=O)O,scaled lipid accumulation score,[1],≤ 0
CCN(CC)CCOc1ccc(Cc2ccccc2)cc1.O=C(O)/C=C/C(=O)O [DPPE fumarate],scaled lipid accumulation score,[1],0.879 (active)
CCN(CC)CCOC(=O)C(c1ccccc1)c1ccccc1 [Adiphenine HCl],scaled lipid accumulation score,[3],≤ 0
same,scaled lipid accumulation score,[1],≤ 0
COc1ccc2c(c1)c(CC(=O)Nc1cccnc1)c(C)n2C(=O)c1ccc(Cl)cc1 [N-(3-pyridyl)-Indomethacin amide],scaled lipid accumulation score,[2],0.198
CCCc1ccc(C(=O)Oc2ccc(C#N)cc2)cc1,scaled lipid accumulation score,[1],0.011
CN(C)C(=O)CCSC(SCCC(=O)O)c1cccc(/C=C/c2ccc3ccc(Cl)cc3n2)c1 (stereo not drawn) [MK 571 (sodium salt)],scaled lipid accumulation score,[2],≤ 0
CCOc1cc2ncc(C#N)c(Nc3ccc(F)c(Cl)c3)c2cc1NC(=O)C=CCN(C)C,scaled lipid accumulation score,[1],1.13 (active)
CCOc1cc(C(=O)Nc2ccc(Cl)c(-c3nc4ccccc4[nH]3)c2)cc(OCC)c1OCC,scaled lipid accumulation score,[1],0.438
CCOc1cc2ncc(C#N)c(Nc3ccc(F)c(Cl)c3)c2cc1NC(=O)C=CCN(C)C [Pelitinib (EKB-569)],scaled lipid accumulation score,[3],1.01 (active)
CCOc1cc2ncc(C#N)c(Nc3ccc(OCc4ccccn4)c(Cl)c3)c2cc1NC(=O)/C=C/CN(C)C,scaled lipid accumulation score,[4],≤ 0
same,scaled lipid accumulation score,[5],≤ 0
same,scaled lipid accumulation score,[6],0.107
same,scaled lipid accumulation score,[1],0.02
CCOc1cc2ncc(C#N)c(Nc3ccc(F)c(Cl)c3)c2cc1NC(=O)/C=C/CN(C)C [Pelitinib (EKB-569)],scaled lipid accumulation score,[1],0.498
CCOc1cc2ncc(C#N)c(Nc3ccc(F)c(Cl)c3)c2cc1NC(=O)/C=C/CN(C)C,scaled lipid accumulation score,[4],0.071
same,scaled lipid accumulation score,[5],≤ -0.009
same,scaled lipid accumulation score,[6],0.269
CCCCCC(=O)/C=C/[C@H]1[C@H](O)CC(=O)[C@@H]1CCCCCCC(=O)O [15-keto Prostaglandin E1],scaled lipid accumulation score,[2],≤ 0
O=C(Nc1ccc([N+](=O)[O-])cc1O)Nc1ccccc1Br,scaled lipid accumulation score,[2],≤ 0
same,scaled lipid accumulation score,[1],0.317
O[C@@H](COc1cccc2ncccc12)CN1CCN(C2c3ccccc3[C@@H]3[C@H](c4ccccc42)C3(F)F)CC1 (stereo partly drawn),scaled lipid accumulation score,[3],0.206
same,scaled lipid accumulation score,[1],0.837
CCC(C)N(C)C(=O)c1cc2ccccc2c(-c2ccccc2Cl)n1 (stereo not drawn),scaled lipid accumulation score,[1],0.007 and ≤ 0
CC(C)(F)C[C@H](N[C@@H](c1ccc(-c2ccc(S(C)(=O)=O)cc2)cc1)C(F)(F)F)C(=O)NC1(C#N)CC1 [Odanacatib (MK-0822)],scaled lipid accumulation score,[3],≤ 0
same,scaled lipid accumulation score,[1],≤ 0
"CC(C)CCOc1ccc(N)cc1 [CP 24,879 (hydrochloride)]",scaled lipid accumulation score,[2],≤ 0
OCCn1cc(-c2ccc3c(c2)CC/C3=N\O)c(-c2ccncc2)n1,scaled lipid accumulation score,[4],0.006
same,scaled lipid accumulation score,[5],0.086
same,scaled lipid accumulation score,[6],≤ -0.009
same,scaled lipid accumulation score,[3],0.041
same,scaled lipid accumulation score,[1],≤ 0 and ≤ -0.009
CN(C)CCOc1ccc(-c2nc(-c3ccncc3)c(-c3ccc4c(c3)CCC4=NO)[nH]2)cc1,scaled lipid accumulation score,[3],1.06 (active)
CN(C)CCOc1ccc(-c2nc(-c3ccncc3)c(-c3ccc4c(c3)CC/C4=N\O)[nH]2)cc1,scaled lipid accumulation score,[4],0.074
same,scaled lipid accumulation score,[5],0.325 and 0.619
same,scaled lipid accumulation score,[6],0.7 and 0.684
same,scaled lipid accumulation score,[1],0.476 and 0.423 and 0.307
"CCCCCC(O)CCC1C(O)CC(=O)C1CCCCCCC(=O)O [13,14-dihydro-15(R)-Prostaglandin E1]",scaled lipid accumulation score,[2],≤ 0
"CCCCCC(O)CCC1C(O)CC(=O)C1CCCCCCC(=O)O (stereo not drawn) [13,14-dihydro Prostaglandin E1]",scaled lipid accumulation score,[2],≤ 0
COc1ccc(-c2nc(-c3ccc(-c4cccc(Cl)c4)o3)[nH]c2-c2ccc(OC)cc2)cc1 [Neurodazine],scaled lipid accumulation score,[2],0.352
same,scaled lipid accumulation score,[1],0.113
CC(=O)OC1CC2CCC1(C)C2(C)C (stereo not drawn),scaled lipid accumulation score,[1],≤ 0
Cc1cc(C=C2C(=O)C=CC2=O)cc(C)c1O [listing 1 of 2 here],scaled lipid accumulation score,[1],0.924 (active)
Cc1cc(C=C2C(=O)C=CC2=O)cc(C)c1O [listing 2 of 2 here],scaled lipid accumulation score,[4],≤ -0.001
same,scaled lipid accumulation score,[5],≤ -0.001
same,scaled lipid accumulation score,[6],0.593
same,scaled lipid accumulation score,[3],0.464
CCCCCCCCCCCCCCCCOCC(COP(=O)(O)OCC[N+](C)(C)C)OCC (stereo not drawn) [2-O-ethyl PAF C-16],scaled lipid accumulation score,[2],≤ 0
CC(=O)NC(C(=O)O)c1ccccc1 (stereo not drawn),scaled lipid accumulation score,[1],≤ 0
CC(=O)Nc1ccc([C@H](C)C(=O)Nc2ncc(C(C)C)s2)cc1,scaled lipid accumulation score,[5],≤ -0.005
same,scaled lipid accumulation score,[6],0.175
same,scaled lipid accumulation score,[1],0.348
CC(C)C(=O)Nc1ncc(-c2cc(C(F)F)nn2-c2c(Cl)cccc2Cl)s1,scaled lipid accumulation score,[1],1.1 (active)
CC(C)(C)c1cc(NC(=O)Nc2ccc(-c3cn4c(n3)sc3cc(OCCN5CCOCC5)ccc34)cc2)no1 [Quizartinib  (AC220) (2 mM)],scaled lipid accumulation score,[6],1.02 (active)
CC(C)(C)c1cc(NC(=O)Nc2ccc(-c3cn4c(n3)sc3cc(OCCN5CCOCC5)ccc34)cc2)no1,scaled lipid accumulation score,[4],≤ 0
same,scaled lipid accumulation score,[5],≤ 0
same,scaled lipid accumulation score,[6],0.142
same,scaled lipid accumulation score,[1],0.292
CC(C)(C)c1cc(NC(=O)Nc2ccc(-c3cn4c(n3)sc3cc(OCCN5CCOCC5)ccc34)cc2)no1 [Quizartinib  (AC220) (0.4 mM)],scaled lipid accumulation score,[5],≤ -0.005
CC(C)(C)c1cc(NC(=O)Nc2ccc(-c3cn4c(n3)sc3cc(OCCN5CCOCC5)ccc34)cc2)no1 [Quizartinib (AC220)] [listing 1 of 2 here],scaled lipid accumulation score,[1],1.15 (active)
O=C(Cc1ccc(-c2ccc(OCCN3CCOCC3)cc2)cn1)NCc1ccccc1,scaled lipid accumulation score,[4],0.076
same,scaled lipid accumulation score,[5],0.268
same,scaled lipid accumulation score,[6],0.077
same,scaled lipid accumulation score,[3],0.093
same,scaled lipid accumulation score,[1],0.076 and 0.499
Cc1ccc(-n2nc(C(C)(C)C)cc2NC(=O)Nc2ccc(OCCN3CCOCC3)c3ccccc23)cc1,scaled lipid accumulation score,[4],≤ -0.009
same,scaled lipid accumulation score,[5],≤ -0.009
same,scaled lipid accumulation score,[6],0.044
same,scaled lipid accumulation score,[1],≤ -0.009
Cc1ccc(-n2nc(C(C)(C)C)cc2NC(=O)Nc2ccc(OCCN3CCOCC3)c3ccccc23)cc1 [BIRB 796 (Doramapimod)],scaled lipid accumulation score,[3],0.017
same,scaled lipid accumulation score,[1],≤ 0
CC(C)(C)c1cc(NC(=O)Nc2ccc(-c3cn4c(n3)sc3cc(OCCN5CCOCC5)ccc34)cc2)no1 [Quizartinib  (AC220) (10 mM)],scaled lipid accumulation score,[1],1.7 (active)
CC(C)(C)c1cc(NC(=O)Nc2ccc(-c3cn4c(n3)sc3cc(OCCN5CCOCC5)ccc34)cc2)no1 [Quizartinib (AC220)] [listing 2 of 2 here],scaled lipid accumulation score,[3],0.288
